Hits are enriched below; roughly 16% of the tested compounds scored in any of these assays.
uPA surface inh: qHTS for Inhibitors of Cell Surface uPA Generation; cell surface uPA generation assay, qHTS; Potency, µM (doses to about 38.3 µM), hits mostly inhibitors; actives 0.31% (n = 330,000); AID 540303, 2011; active = well fitted inhibition curve with a large enough effect; inconclusive = small, poorly fitted or top-dose-only effect; inactive = no such curve, though single readings can be large or run the other way; tested in mouse RAW 264.7 cells; note: nearly all actives have a fitted effect of over 55% in size
miR-21 reporter: qHTS Assay for Modulators of miRNAs and/orActivators of miR-21; 340,000 tested, under 10 active; AID 2288, 2010; Potency, µM (top dose mostly 38.3 µM), actives largely listed as activators; HeLa miR-21 FLuc reporter, luciferase, 48 h;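 note: miR-21 action dims this reporter so a rising signal means less miR-21 action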
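HeLa cells endogenously expressing miR-21, stably carrying CMV-driven firefly luciferase with a downstream miR-21 binding site, 2000 cells/well. Titrations up to approximately 40 uM, 48 hours; luciferase luminescence read.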
TDP1 cell noCPT: qHTS for Inhibitors of human tyrosyl-DNA phosphodiesterase 1 (TDP1): qHTS in cells in absence of CPT | actives 15% (n = 420,000) | AID 686978, 2013 | DT40 Tdp1-/- hTDP1 cells, no CPT, ATP luminescence, 48 h | Potency, µM (highest dose often 46.2 µM), usual class: inhibitors; note: nearly all actives have a fitted effect of over 55% in size
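Compound effects on proliferation are scored in DT40 Tdp1-/-;hTDP1 cells in the absence of CPT. ATP levels (CellTiter-Glo luminescence) are recorded after a ≥48 hr, 37 °C incubation.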
TDP1 inh: qHTS Assay for Inhibitors of Tyrosyl-DNA Phosphodiesterase (TDP1); Tyrosyl-DNA phosphodiesterase 1 (Homo sapiens), Q9NUW8; recombinant TDP1, AlphaScreen DNA substrate cleavage; Potency, µM (titrated, usually from 130 µM), most hits filed as inhibitors; actives 0.28% (n = 350,000); note: nearly all actives have a fitted effect of over 40% in size
Target sequence (Q9NUW8 whole entry, looked up): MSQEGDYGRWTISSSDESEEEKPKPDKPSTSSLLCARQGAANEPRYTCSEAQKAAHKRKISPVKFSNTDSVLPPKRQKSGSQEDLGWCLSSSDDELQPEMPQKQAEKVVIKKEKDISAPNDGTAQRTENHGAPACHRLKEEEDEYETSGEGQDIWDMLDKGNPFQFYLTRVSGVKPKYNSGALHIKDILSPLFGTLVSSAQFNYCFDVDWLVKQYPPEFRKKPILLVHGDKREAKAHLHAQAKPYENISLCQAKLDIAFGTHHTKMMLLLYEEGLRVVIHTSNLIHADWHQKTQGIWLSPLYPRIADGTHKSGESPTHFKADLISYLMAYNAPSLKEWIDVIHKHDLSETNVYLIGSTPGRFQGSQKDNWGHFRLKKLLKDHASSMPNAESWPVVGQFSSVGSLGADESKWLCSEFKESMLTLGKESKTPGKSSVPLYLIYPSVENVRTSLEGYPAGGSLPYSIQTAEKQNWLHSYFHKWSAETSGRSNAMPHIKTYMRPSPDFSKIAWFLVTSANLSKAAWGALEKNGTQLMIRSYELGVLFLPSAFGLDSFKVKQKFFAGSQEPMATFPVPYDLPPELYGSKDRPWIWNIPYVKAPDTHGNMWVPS
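Enzyme-compound mixtures sat 15 min at room temperature, followed by a 5 min reaction with 15 nM final substrate and 10 min with AlphaScreen beads. Recombinant human Tdp1 was used at 1 nM final.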
TDP1 cell CPT: qHTS for Inhibitors of human tyrosyl-DNA phosphodiesterase 1 (TDP1): qHTS in cells in presence of CPT. chicken DT40 Tdp1-/-;hTDP1 cells + 20 nM CPT, ATP luminescence, 48 h. Potency, µM (top dose mostly 46.2 µM), most hits filed as inhibitors. actives 12% (n = 420,000); note: nearly all actives have a fitted effect of over 55% in size
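Cell growth measured by CellTiter-Glo luminescence after a minimum 48 h, 37 C compound exposure with 20 nM CPT in Tdp1-knockout DT40 cells stably expressing hTDP1, seeded 400/well; qHTS titration format.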
Large screens that a line does not name were inactive. Unless noted, calls come from the whole dose curve; as a rule, active = well fitted curve in the direction sought with a large enough effect; inconclusive = small, poorly fitted or top-dose-only effect, or another doubt; inactive = no such curve, though single readings can be large; an effect the other way counts as inactive or inconclusive.

O=[N+]([O-])c1cccc(C=NNc2ccccc2)c1	TDP1 cell noCPT inconclusive (no result: miR-21 reporter, TDP1 inh)
COc1ccc(-c2csc(NC(=S)NC(=O)c3ccccc3)n2)cc1Br	TDP1 cell noCPT inconclusive (no result: TDP1 inh)
CC(C)C(NC(=O)c1c(F)cccc1F)C(=O)OCN1C(=O)c2ccccc2C1=O (configuration not stated)	none (no result: miR-21 reporter)
O=C(CN(Cc1ccco1)C(=O)c1ccc([N+](=O)[O-])cc1)Nc1ccccc1C(F)(F)F	uPA surface inh inconclusive (no result: miR-21 reporter)
CCC(C)c1ccc(N(C(=O)c2ccco2)C(C(=O)NC2CCCC2)c2cccnc2)cc1 (configuration not stated)	TDP1 cell noCPT 16µM, TDP1 cell CPT 18µM
O=C(c1ccc(Cl)cc1)C1CCCN(C(=O)/C=C/c2ccccn2)C1 (configuration not stated)	TDP1 cell noCPT 21µM, TDP1 cell CPT 23µM
CCC(=O)Nc1nc2cc(OC)ccc2s1	TDP1 cell noCPT 18µM, TDP1 cell CPT inconclusive
CCOc1cc(-c2noc(N)c2C#N)cc(OCC)c1OCC	TDP1 cell noCPT inconclusive, TDP1 cell CPT inconclusive
Cn1cc(Br)c(C(=O)N/N=C/c2cc3c(cc2Cl)OCO3)n1	uPA surface inh inconclusive
O=C(NCC(c1cccnc1)N1CCN(c2ccccc2F)CC1)c1ccc(F)cc1 (configuration not stated)	TDP1 cell noCPT 20.6µM, TDP1 cell CPT 14.6µM (no result: uPA surface inh)
Cc1[nH]n(-c2ccc([N+](=O)[O-])cc2)c(=O)c1C=NCCN1CCN(C(=O)c2ccc(Br)cc2)CC1	TDP1 cell noCPT 14.6µM, TDP1 cell CPT 18.4µM
CCN(CC(=O)Nc1ccccc1C(F)(F)F)C(=O)c1ccc(NC(=O)c2cccs2)cc1	TDP1 cell noCPT 21µM, TDP1 cell CPT 15µM (no result: uPA surface inh, miR-21 reporter, TDP1 inh)
CCN(CCCNC(=O)COc1cc(=O)n(CC)c2ccccc12)c1ccccc1	TDP1 cell noCPT inconclusive, TDP1 cell CPT 23µM
CCCC(NC(=S)NCC1CCCO1)C12CC3CC(CC(C3)C1)C2 (configuration not stated)	TDP1 cell noCPT inconclusive, TDP1 cell CPT inconclusive
COc1ccc(C2=NOC(C(=O)NCc3ccco3)C2)cc1 (configuration not stated)	TDP1 cell noCPT 2.8µM, TDP1 cell CPT 4µM (no result: uPA surface inh)
CCCCC1Cc2[nH]c(=S)[nH]c(=O)c2C(c2ccc(F)cc2)O1 (configuration not stated)	none (no result: uPA surface inh, miR-21 reporter, TDP1 inh)
O=C(CNC(=O)Cc1ccccc1)N=Nc1c(O)[nH]c2ccccc12	none
O=C(NCC(c1ccco1)N1CCc2ccccc21)c1ccccc1Cl (configuration not stated)	TDP1 cell noCPT inconclusive, TDP1 cell CPT inconclusive (no result: miR-21 reporter, TDP1 inh)
CC(=O)Nc1cccc(-c2ccnc3c2CC(C)(C(=O)NCc2ccc(F)c(F)c2)O3)c1 (configuration not stated)	TDP1 cell noCPT 3.7µM, TDP1 cell CPT 3.7µM (no result: uPA surface inh, miR-21 reporter, TDP1 inh)
CSC(=NCc1ccc(F)cc1)NS(=O)(=O)c1cccs1	none
COc1cc(C(=O)NN=Cc2ccc(N(C)C)cc2)cc(OC)c1OC	TDP1 cell noCPT 0.92µM, TDP1 cell CPT 0.92µM (no result: uPA surface inh, miR-21 reporter, TDP1 inh)
CC(=O)Nc1ccc(S(=O)(=O)NC2=NCN(C)CN2)cc1	none
Cc1cccc(N2CCN(C(=O)CN3C(=O)COc4ccc(S(=O)(=O)N5CCCCCC5)cc43)CC2)c1C	TDP1 cell noCPT 16µM, TDP1 cell CPT inconclusive (no result: uPA surface inh)
CCOc1ccc(NC(=O)c2cccc3ccccc23)cc1	uPA surface inh inconclusive, TDP1 cell noCPT 8.2µM, TDP1 cell CPT 12µM
Cc1ccc(C(C(=O)NCc2ccccc2)N(Cc2ccco2)C(=O)c2snc(C(N)=O)c2N)o1 (configuration not stated)	miR-21 reporter inconclusive, TDP1 cell noCPT 15µM, TDP1 cell CPT inconclusive
CC(=O)Nc1cccc(-c2nc3ccc(NC(C)=O)cc3[nH]2)c1	none
COc1cccc(CNC(=O)CCC2CCCN(C(=O)CCc3c(C)noc3C)C2)c1 (configuration not stated)	none (no result: TDP1 inh)

High-throughput results as filed in PubChem.
